An excerpt weighted towards active compounds, which were near 3.9% of everything screened.
PHOSPHO1 block: blocks human PHOSPHO1 phosphatase activity; Q8TCT1; recombinant PHOSPHO1, absorbance phosphatase assay; inhibition, % at 13.3 µM; hit rate 1.1% among 290,000; AID 1565; in the data active means inhibition above about 60%
TPT1 inhibitor: inhibitors of Candida albicans tRNA 2'-phosphotransferase TPT1; recombinant caTPT1, FP RNA substrate dephosphorylation; inhibition, % at 5 µM; hit rate 0.81% among 300,000; AID 1962;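 active means inhibition above the mean of all tested compounds plus 3 SD, set per screening campaign, cut at about 24% in these data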;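 further: plate controls were DMSO alone for no effect and ferristatin control at 100 nM for full effect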
WT yeast gro inh: growth inhibition of WT yeast, mitochondrial fusion screen; mitochondrial fusion phenotypic screen, WT strain; inhibition, % at 10 µM; hit rate 2.1% among 190,000; AID 1362; in the data active means inhibition above about 58%; tested in S. cerevisiae
SKKanGAS inh: SKKanGAS growth inhibition; hit rate 1.3% among 300,000; S. pyogenes SKKanGAS, kanamycin growth, BacTiter-Glo, 6 h; inhibition, % at 7.5 µM;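 active means mean replicate score, as percent of positive control median, at least 50; inconclusive means mean below 50 but one replicate at or above 50; inactive means mean and every replicate below 50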;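 further: strain carries kanamycin resistance gene driven by streptokinase promoter and grows in 40 µg/ml kanamycin; loss of luminescence reflects streptokinase promoter inhibition or plain growth inhibition; 0% = median of DMSO wells and 100% = positive control at its reference dose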
Platelet DG rel: platelet dense granule release activity. human platelet-rich plasma, SFLLRN dense granule ATP release, luminescence. inhibition, %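 (compounds screened at 7.5 µM in platelet-rich plasma)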. hit rate 0.22% among 300,000;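 active means mean replicate score, as percent of positive control, at or above 50; inconclusive means mean below 50 but at least one replicate at or above 50; inactive means mean and every replicate below 50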
Rtt109 Vps75: blocks Candida albicans Rtt109/Vps75 acetyltransferase activity; Q5AAJ8; purified Rtt109/Vps75, ThioGlo CoA-SH fluorescence, 4 h; inhibition, % at 34.9 µM; hit rate 0.16% among 330,000; AID 540336;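 active means inhibition of at least 50% in every replicate; inconclusive means best replicate reaches 50% inhibition but some replicates fall short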
Target sequence (Q5AAJ8 whole entry, looked up): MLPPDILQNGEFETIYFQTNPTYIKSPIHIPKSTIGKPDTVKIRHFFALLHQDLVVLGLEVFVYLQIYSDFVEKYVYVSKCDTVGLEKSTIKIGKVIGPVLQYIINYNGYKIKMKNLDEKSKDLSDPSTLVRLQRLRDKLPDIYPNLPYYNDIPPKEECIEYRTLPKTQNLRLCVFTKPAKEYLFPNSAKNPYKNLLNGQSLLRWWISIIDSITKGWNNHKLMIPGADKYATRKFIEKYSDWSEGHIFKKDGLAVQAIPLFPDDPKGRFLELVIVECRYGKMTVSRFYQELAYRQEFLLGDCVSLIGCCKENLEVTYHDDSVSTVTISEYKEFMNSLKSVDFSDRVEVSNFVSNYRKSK
* = called active by the depositor; u = inconclusive; x = not tested or not shown; + = active, no number; ! = a repeat was not active.

SMILES	PHOSPHO1 block	TPT1 inhibitor	WT yeast gro inh	SKKanGAS inh	Platelet DG rel	Rtt109 Vps75
Cc1cc(C)n2nc(C(=O)OCC(=O)NCc3ccc(Cl)cc3)nc2n1	x	x	x	x	x	23
CCc1nnc(NS(=O)(=O)c2ccc(N=Cc3c(C)[nH]n(-c4ccc(C)c(C)c4)c3=O)cc2)s1	-8	0	63*	25	14	-17
Cc1ccccc1-n1c(SCC(=O)c2cc(C)n(C)c2C)nnc1-c1cccnc1	86*	13	-26	0	-2	5
Cn1cccc1C(=O)N/N=C/c1c(Cl)cccc1Cl	36	0	x	-3	9	1
O=C(Nc1ccc(Cl)cc1)P(=O)(O)c1ccccc1	x	x	x	x	x	-17
Cc1[nH]c2ccccc2c1C(=O)CN1CCC(C)CC1	70*	-4	-8	6	6	1
Clc1cccc(Nc2ncnc3c2cnn3-c2ccccc2)c1	1	-4	0	64*	-8	-3
COc1ccccc1-c1cc(C2CC2)nc(N)c1C#N	-8	2	8	-5	-8	5
CCCc1ccc(/C=C2\C(=O)c3ccccc3C(O)=C2C(=O)OCC)cc1	-13	3	59*	40	-1	x
Cc1ccc(NCCCn2ccc(NC(=O)OCc3ccccc3)nc2=O)cc1C	x	x	x	x	x	-3
Cc1ccc(SCCNC(=S)Nc2ccc(C)cc2C)cc1	5	1	69*	-4	-8	x
Cn1c(SCc2ccccc2Cl)nc2ccccc21	6	-4	2	17	-23	-1
COc1c(C(=O)Nc2ccc(Cc3ccncc3)cc2)ccc2ccccc12	-7	-2	68*	-1	14	45
CCCCCC(=O)NC(=S)NC1C2CC3CC(C2)CC1C3 (centres undefined)	8	-2	x	83*	2	-10
Nc1ccccc1Nc1cc(-c2cccc(Cl)c2)nn1-c1ccccc1	6	-4	75*	10	-6	-19
CC(=O)Nc1ccc(NC(=O)CSc2nnc(-c3cccs3)n2N)cc1	x	-1	x	-3	x	4
CCOC(=O)c1sc2nc(CC(=O)OC)nc(N3CCN(c4ccccn4)CC3)c2c1C	26	-3	48	34	-4	0
CCCn1c(C(C)NC(=O)c2ccccc2)n[nH]c1=S (centres undefined)	0	-1	x	7	8	0
CCS(=O)(=O)N1Cc2ccccc2CC1C(=O)N(C)CC(=O)Nc1cccc(F)c1 (centres undefined)	x	3	x	-3	-8	-4
COc1ccc(/C=C/c2ccc3c(Br)ccc(O)c3n2)cc1	28	-4	x	85*	-3	-4
CCCC(=O)NC(c1ccco1)c1c(O)ccc2ccccc12 (centres undefined)	0	-1	-9	-9	-7	1
Cc1ccc(-c2nc3c(Cl)cc(Cl)cc3c(=O)n2O)cc1	x	2	x	90*	-7	-12
c1ccc(-c2ccc(C(c3ccccc3)n3ccnc3)cc2)cc1 (centres undefined)	-4	5	73*!	21	-2	47
O=C(N/N=C/c1cc2c3c(c1O)CCCN3CCC2)c1ccccc1O	-2	x	5	55*	-2	x
CCCCCCCn1c(NC(=O)CC)nc2ccccc21	4	2	x	104*	12	19
SMILES	PHOSPHO1 block	TPT1 inhibitor	WT yeast gro inh	SKKanGAS inh	Platelet DG rel	Rtt109 Vps75
CCc1ccc(NC(=O)Nc2cccs2)cc1	74*	2	-42	2	23	-1
CCc1ccc(N=Nc2ccc(O)c3[nH]cnc23)cc1	x	x	x	x	x	-3
COc1ccc(Cc2nc3c([nH]2)c(=O)n(C)c(=O)n3C)cc1OC	x	x	x	x	x	-9
COC(=O)[C@@]1(Cc2ccc(OC)cc2)[C@@H]2C(=CC(=O)[C@H]2CC(=O)C(=O)N(C)C)CN1C(=O)c1ccccc1	28	0	-11	x	x	x
COc1ccc(C(=O)N(C)c2ccccc2C(=O)NCCc2ccccc2)cc1	26	0	x	-2	0	2
CCCCNC(=S)N1CCN(C(c2ccccc2)c2ccccc2)CC1	37	-4	66*	-3	-5	1
O=C(Cn1cnc2ccccc2c1=O)N1CCOCC1	6	-3	1	-1	3	-10
Oc1ccc(C[C@@H]2CNC(=S)N2CCCCC2CCCCC2)cc1	39	0	91*	25	11	-6
CCN(CC(=O)NC1CCCC1)S(=O)(=O)c1ccc(Br)cc1	3	1	x	5	2	0
COc1ccc2cc(C(c3nnnn3Cc3ccccc3)N3CCCCCC3)c(=O)[nH]c2c1 (centres undefined)	94*	4	x	-11	-10	-1
COc1ccc(Cl)cc1NC(=S)NCCSc1ccc(C)cc1	6	0	78*	2	1	5
Cc1cc(NC(=O)c2ccc(F)cc2F)n(-c2nc3ccccc3[nH]2)n1	-6	1	-12	-11	2	-6
COc1ccccc1C(=O)NNC(=S)NC(=O)c1ccco1	-12	1	87*	65*	-3	4
CCc1ccc(Nc2nc(N)nc(CSc3nc4ccccc4s3)n2)cc1	-1	-5	72*	19	2	3
CC(C)(C)C(=O)c1sc2nc(-c3cccs3)cc(C(F)(F)F)c2c1N	37	7	6	4	4	-2
Cc1ccc(S(=O)(=O)NCC(c2ccc3c(c2)OCO3)N2CCN(c3ccccc3)CC2)cc1 (centres undefined)	x	-2	x	-5	21	4
COc1cc(/C=C/c2ccc3c(Br)cc(Br)c(O)c3n2)ccc1O	32	10	x	97*	0	2
CCc1ccc(C2C(C#N)=C(N)C(C#N)(C#N)C3=CCC(C(C)(C)C)CC32)cc1 (centres undefined)	2	-8	49	85*	0	-8
COc1ccc2cc(C(C)C(=O)N3CCC(C(N)=O)CC3)ccc2c1 (centres undefined)	35	1	x	-5	-26	13
CCOC(=O)c1csc(N/N=C2\CCCc3ccccc32)n1	27	-1	x	50*	4	4
Cc1ccc(NC(=O)CSCC(=O)Nc2cccc(S(=O)(=O)N3CCCCCC3)c2)cc1	x	x	x	x	x	1
Cc1cccc(C(C)C)c1NC(=O)c1c(-c2ccccc2)noc1C	26	-4	x	0	-4	-3
CCCC(=O)NC(c1ccc(OC)c(OC)c1)c1cc(Cl)c2cccnc2c1O (centres undefined)	28	-2	-2	23	-4	0
COc1ccc(CS(=O)(=O)/C(Cl)=C(/Cl)C(=O)Nc2ccc(OC)nc2)cc1	7	-2	63*	-4	1	-1
Cc1cc(C(=O)CN2c3cccc4cccc(c34)S2(=O)=O)c(C)n1C	x	x	x	x	x	1
CC1(C)CC[C@]2(C(=O)O)CC[C@]3(C)C(=CCC4[C@@]5(C)CC[C@H](O)C(C)(C)C5CC[C@]43C)C2C1 (some centres undefined)	35	1	0	105*	-3	0
COCc1cc(C)nc(SCC[N+](C)(C)CC(=O)Nc2ccccc2)c1C#N	16	2	-6	-1	19	-1

Assay outcomes (PubChem)
